FMDV inh = blocks foot and mouth disease virus; FMDV antiviral cell-based qHTS; Potency, µM (titrated, usually from 57.9 µM), usual class: inhibitors; hit rate 1.2% among 410,000; calls by dose curve; tested in HEK293T cells; note: read-out not given here; nearly all actives have a fitted effect of over 45% in size
HCV inhibitor = inhibitors of hepatitis C virus infection | Huh7.5.1 HCVcc-Cre infection, luciferase reporter, 44 h | Potency, µM (doses to about 41.8 µM), most hits filed as inhibitors | AID 651820 | hit rate 3.4% among 340,000; active = well fitted inhibition curve with a large enough effect; inconclusive = small, poorly fitted or top-dose-only effect, or another doubt; inactive = no such curve, though single readings can be large or run the other way
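After 44 h co-culture of compound, cells and HCVcc-Cre (~0.5 moi), substrate is added for 15 min at room temperature and luciferase measured over 15 sec. Cells were seeded at 1,000/well and pre-cultured 4 h.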
LASV entry inh = Lassa virus entry inhibition | Lassa virus pseudotype entry inhibition, cell reporter | Potency, µM (highest dose often 37.9 µM), hits mostly inhibitors | hit rate 1.2% among 300,000 | AID 540256; calls by dose curve; tested in HEK293 cells; note: nearly all actives have a fitted effect of over 50% in size
HCMV inh = inhibitors of human cytomegalovirus. HFF cells, HCMV-luciferase reporter, 72 h; hits give low values. activity change, negative = inhibition, % at 57.5 µM. hit rate 4.5% among 410,000. AID 1259415; in the data active = activity change below about -60%; inconclusive = no clear call, values can overlap the other calls; inactive = above about -39%
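Steps: HFFs plated, 16 h 37C; compounds added; HCMV-luciferase added to MOI 1 PFU/cell; 72 h 37C; OneGlo reagent, 5 min room temperature; luminescence read, normalized to controls.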
MARV entry inh = blocks Marburg virus binding to or entry into cells. Marburg virus pseudotyped entry inhibition, cell reporter. Potency, µM (titrated, usually from 37.8 µM), hits mostly inhibitors. hit rate 1.8% among 300,000; calls by dose curve; tested in HEK293 cells
Hits are given with their value; - = inactive; ? = inconclusive; . = no result shown; ! = not active in a repeat. The list is not random: actives were taken first. Their share in the collection is about 7.9%.

SMILES | FMDV inh | HCV inhibitor | LASV entry inh | HCMV inh | MARV entry inh
CCOc1ccc(S(=O)(=O)NCCC(=O)N2CC=C(c3ccccc3)CC2)cc1 | ? | 22.4µM | . | ? | .
Cc1ccc(NS(=O)(=O)c2ccc3c(c2)oc(=O)n3C)cc1 | - | - | - | -63 | ?
CCC1C(=O)NCCN1Cc1ccc2c(c1)CN(Cc1cccc(OC)c1)CCO2 (stereo not given) | - | . | . | . | .
CCOC(=O)c1ccc(NC(=O)CC2Sc3ccc(C(F)(F)F)cc3NC2=O)cc1 (stereo not given) | - | . | - | -65 | -
COC(=O)CC=C[C@@H](C)[C@H](NC(=O)OC)c1ccccc1Br | . | . | . | . | -
CN(c1ccccc1)c1nc(N)c([N+](=O)[O-])c(NCc2ccccc2)n1 | ? | ? | - | - | -
Cn1c(=O)c2c(nc(Sc3nc4ccccc4n3CC(=O)N3CCCCC3)n2C)n(C)c1=O | - | - | - | -62.9 | -
Cc1nnc(NC(=O)c2cccc(S(=O)(=O)N(C)c3cccc(Cl)c3)c2)s1 | - | - | . | - | .
Cc1ccc2[nH]c3c(NCc4ccco4)ncnc3c2c1 | - | 11.2µM | - | -93.6 | 10µM
CCCCCCN1C2=NCCN2c2ccccc21 | ? | ? | - | - | ?
CC(=O)Nc1ccc(-c2cc(C(=O)O)c3cc4ccccc4cc3n2)cc1 | - | . | . | - | .
COC(=O)C1=C(C(=O)OC)[C@]2([C@H]3CCCCN[C@@H](Cc4ccccc4)C(=O)N3Cc3ccccc3)C=C[C@H]1O2 | ? | 11µM | . | -70 | .
COc1ccc(OC)c(/C=C/C(=O)Nc2ccc(C(=O)OCCC(C)C)cc2)c1 | - | . | ? | - | .
CCn1c2ccc(F)cc2c2nc3ccccc3nc21 | - | ? | - | - | -
CC1CCN(c2nc3nonc3nc2Nc2ccc(F)cc2)CC1 | 28.2µM | 11.2µM | ? | ? | ?
CCCC(=O)Nc1ccc(C(=O)Nc2cccc(OC)c2)cc1 | - | - | - | -74 | -
CCC(C)NC(=O)c1ccc(CN2CCc3ccccc3C2)cc1 (stereo not given) | - | - | . | - | .
COc1ccc(C=C2c3ccccc3C(=O)c3ccccc32)c(OC)c1 | . | . | . | -88.4 | .
C=CCN(c1ccc(C(=O)Nc2ccc(C)c(C)c2)cc1)S(C)(=O)=O | ? | ? | - | -69 | ?
O=C(C1=C(O)CCCC1)N1CCOCC1 | . | . | . | . | -
O=[N+]([O-])c1ccc(N=Nc2ccc(O)c3ccccc23)cc1 | - | 10µM | - | . | ?
O=c1cc(N=Nc2ccc(Cl)cc2)[nH]c(=O)[nH]1 | 25µM | ? | ? | -100 | -
Cc1cccc(-n2cnc(C(=O)NNC(=S)Nc3ccc(Cl)cc3)c2)n1 | - | - | ? | - | 11µM
COc1ccc(C(=O)NCc2ccccc2)cc1S(=O)(=O)N1CCCc2ccccc21 | - | 11µM | ? | - | -
CN(C1CCCCC1)S(=O)(=O)c1ccc2c(c1)c(=O)c(C(=O)NCc1ccc(Cl)cc1)cn2C | - | . | - | - | -
SMILES | FMDV inh | HCV inhibitor | LASV entry inh | HCMV inh | MARV entry inh
O=C(Nc1ccc(S(=O)(=O)N2CCOCC2)cc1)c1ccc(CN2CCc3ccccc3C2)cc1 | ? | ? | 10µM | . | 2.5µM
COc1ccc(OC)c2c(=S)c3ccccc3[nH]c12 | - | . | . | . | .
Cc1ccc(C(=O)Nc2cccc(C(=O)N3CCOCC3)c2)cc1 | - | - | - | - | -
CC(C)NC(=O)CSc1nc(-c2cccs2)cc(-c2ccccc2)c1C#N | - | ? | - | - | -
c1ccc2c(Nc3nc(N4CCOCC4)c4ccccc4n3)cccc2c1 | 28µM | ? | ? | - | ?
COc1ccccc1CNC(=O)C(=O)NCCC1CCCCN1S(=O)(=O)c1cccs1 (stereo not given) | ? | 11.2µM | ? | - | ?
CCOC(=O)c1c(NC(=O)C(C)N2CCN(C(=O)c3ccco3)CC2)sc2c1CCCC2 (stereo not given) | ? | 10µM | 11.2µM | - | ?
C/C(=C\c1ccc(N)cc1)c1nc2ccccc2[nH]1 | - | - | . | - | .
CCN1CCN(c2cc(C)c3cc(NC(=S)NCCCN4CCc5ccccc5C4)ccc3n2)CC1 | - | 8.9µM | - | ? | 13µM
CCN(CC)c1ccc(/C=C(/C#N)c2nc3ccc(C)cc3[nH]2)c(OC(C)C)c1 | - | 2.8µM | ? | ? | ?
O=C(Nc1ccc(-c2nc3ncccc3o2)cc1)c1ccc([N+](=O)[O-])o1 | - | 3.5µM | - | -76 | -
CCc1cccc(C)c1NC(=O)CN1CCN(Cc2ccccc2Cl)S1(=O)=O | - | . | - | - | .

Bioassay records as filed in PubChem BioAssay.
